# Screens: PubChem, Broad Institute
# The entries come from a sample that favours hits as a whole.
# T cruzi growth-1 – inhibitors of T. cruzi proliferation; actives 5.9% (n = 77,000); AID 624255; inhibition, % at 8.34 µM; T. cruzi beta-gal in NIH3T3, GalScreen luminescence, 90 h;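 active = mean inhibition above about 93%, with at least 55% of replicates each passing it, limit read from the data, passing the limit was not always enough; inconclusive = only one of those two conditions holds; inactive = neither condition holds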
# C diff growth – blocks growth of Clostridium difficile; actives 0.25% (n = 86,000); growth activity, negative = inhibition, % at 16 µg/mL (by protocol); Clostridium difficile clinical isolate growth, OD600, 24 h; hits give low values;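 active = mean growth activity at or below -80% and every replicate also at or below -80%; inconclusive = mean at or below -80% but some replicate above -80%; inactive = mean growth activity above -80%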;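 also: 0% = DMSO wells and -100% = levofloxacin 16 µg/mL wells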
# T cruzi growth-2 – Trypanosoma cruzi proliferation inhibition | shares compounds with T cruzi growth-1 | T. cruzi beta-gal in NIH3T3, GalScreen luminescence, 90 h | inhibition, % at 8.35 µM | actives 72% (n = 5,600) | AID 651739;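 active = mean replicate inhibition above about 95% and at least 55% of replicates individually reaching it, limit read from the data; inconclusive = only one of the two criteria is met; inactive = neither criterion is met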
# T cruzi growth-3 – blocks T. cruzi growth in NIH3T3 host cells. shares compounds with T cruzi growth-1. actives 21% (n = 5,600). T. cruzi beta-gal in NIH3T3, GalScreen luminescence, 90 h. inhibition, % at 2.09 µM;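 active = mean inhibition above about 95%, with at least 55% of replicates also reaching it, limit read from the data; inconclusive = meets just one of the two conditions; inactive = meets neither condition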;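 also: plate controls were neutral control median for no effect and positive control median for full effect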
# NIH3T3 tox – kills mouse NIH/3T3 fibroblasts | shares compounds with T cruzi growth-1 | NIH/3T3 viability, CellTiter-Glo ATP luminescence, 90 h | cytotoxicity (signal decrease), % at 8.35 µM | actives 14% (n = 5,600) | AID 651742;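 active = mean signal decrease across replicates above about 35% based on untreated-well scatter, with enough replicates individually passing, limit read from the data; inconclusive = no rule stated though some were filed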;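 also: 0% = median of neutral control wells and 100% = median of positive control wells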
# 3T3 cytotox 2 – kills mouse NIH/3T3 fibroblasts; inhibition, % at 24.9 µM; actives 56% (n = 5,600); shares compounds with T cruzi growth-1; NIH/3T3 viability, CellTiter-Glo ATP luminescence, 90 h;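 active = mean loss of cell viability signal at or above a set limit, and enough replicates individually reaching it; inconclusive = meets only the mean limit or only the replicate share; inactive = meets neither condition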;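 also: 0% = median of neutral control wells and 100% = median of positive control wells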
# Numbers without * were called inactive; ? = inconclusive; / = no result shown.
SMILES,T cruzi growth-1,C diff growth,T cruzi growth-2,T cruzi growth-3,NIH3T3 tox,3T3 cytotox 2
CC(C)C#Cc1cnc2c(c1)C(=O)N([C@H](C)CO)C[C@@H](C)[C@@H](CN(C)C(=O)Cc1ccncc1)O2,22.3,0.5,/,/,/,/
COc1ccc(S(=O)(=O)N(C)C[C@H]2OCCCC[C@@H](C)Oc3ccc(NC(=O)Nc4ccc5c(c4)OCO5)cc3C(=O)N([C@@H](C)CO)C[C@H]2C)cc1,89.0,-2.9,/,/,/,/
C[C@H](CO)N1C[C@H](C)[C@@H](CN(C)S(=O)(=O)c2ccc(F)cc2)OCCCC[C@H](C)Oc2ccc(NC(=O)Nc3ccc(F)cc3)cc2C1=O,100.3*,-3.1,108.2*,73.0,13.7,9.8
COc1cccc(CN(C)C[C@H]2OCc3cnnn3CCCC(=O)N([C@@H](C)CO)C[C@H]2C)c1,15.0,0.6,/,/,/,/
CN(C)C(=O)c1cccc(-c2ccc([C@H]3[C@@H](CO)N4CCCCN(C(=O)C5CCC5)C[C@@H]34)cc2)c1,105.3*,-4.8,91.4,82.9,-1.0,8.3
O=S(=O)(Cc1ccccc1)N1CCCCN2[C@H](CO)[C@@H](c3ccc(C#Cc4ccccc4)cc3)[C@H]2C1,56.7,53.8,/,/,/,/
O=C(N[C@H]1C=C[C@@H](CC(=O)N2CCc3ccccc3C2)O[C@@H]1CO)C1CC1,31.4,/,/,/,/,/
C[C@@H]1CN([C@@H](C)CO)C(=O)c2cc(/C=C/c3ccccc3)cnc2O[C@H]1CN(C)Cc1ccc2c(c1)OCO2,110.6*,21.8,101.1*,108.1*,58.5*,102.3*
Cc1ccc(S(=O)(=O)N(C)C[C@H]2Oc3ccc(NC(=O)CCCN(C)C)cc3C(=O)N([C@@H](C)CO)C[C@H]2C)cc1,21.1,4.2,/,/,/,/
C[C@@H]1CCCCO[C@H](CN(C)C(=O)C2CCCCC2)[C@H](C)CN([C@@H](C)CO)C(=O)c2cc(NS(C)(=O)=O)ccc2O1,100.2*,-4.4,12.3,-37.8,-11.5,9.4
COc1cccc(C#Cc2cnc3c(c2)C(=O)N([C@@H](C)CO)C[C@H](C)[C@@H](CN(C)C(=O)C2CCCCC2)O3)c1,117.0*,23.8,107.3*,62.9,-11.4,28.9
O=C(C[C@@H]1CC[C@@H]2[C@H](COC[C@@H](O)CN2Cc2ccc3c(c2)OCO3)O1)N1CCOCC1,-12.2,/,/,/,/,/
C[C@H]1CN([C@@H](C)CO)C(=O)c2cc(C#CCN(C)C)cnc2O[C@@H]1CN(C)Cc1ccc(-c2ccccc2)cc1,107.8*,-3.7,107.4*,75.7,19.0,103.2*
CN1c2ccc(-c3ccc(F)cc3)cc2[C@H]2[C@H](CCN2C(=O)C2CCOCC2)[C@@H]1CO,102.4*,0.8,104.2*,69.0,-3.3,-0.1
COc1ccccc1-c1ccc2c(c1)O[C@H](CN(C)C(=O)c1ccccc1)[C@H](C)CN([C@H](C)CO)S2(=O)=O,10.2,-2.3,/,/,/,/
C[C@@H]1CCCCO[C@H](CN(C)Cc2ccccc2)[C@@H](C)CN([C@H](C)CO)C(=O)c2cc(NC(=O)NC3CCCCC3)ccc2O1,-0.3,-1.1,/,/,/,/
COc1ccc(S(=O)(=O)N[C@H]2CC[C@@H](CC(=O)NCc3ccccc3F)O[C@@H]2CO)cc1,3.9,-1.1,/,/,/,/
CC(C)(O)C#Cc1ccc([C@H]2[C@H](CO)N3CCCCN(C(=O)c4ccc(F)cc4)C[C@@H]23)cc1,121.9*,12.2,?,-10.6,12.7,19.6
CS(=O)(=O)N1[C@@H](C#N)[C@@H](c2ccc(C#Cc3cccc(F)c3)cc2)[C@@H]1CO,90.2,-0.9,/,/,/,/
COc1ccc(NC(=O)N2CCCCN3[C@H](CO)[C@@H](c4ccc(C#Cc5ccccc5)cc4)[C@H]3C2)cc1,107.0*,2.2,96.0*,104.1*,90.9*,103.7*
C[C@H](CO)N1C[C@H](C)[C@@H](CN(C)C(=O)c2cnccn2)Oc2ncc(C#CCN(C)C)cc2C1=O,7.5,2.2,/,/,/,/
C[C@@H]1CN([C@@H](C)CO)C(=O)c2cc(NS(=O)(=O)c3ccc(Cl)cc3)ccc2O[C@@H]1CN(C)S(=O)(=O)c1ccc(Cl)cc1,?,9.3,113.5*,42.0,27.6,64.6*
O=C(CN1CCOCC1)NCC[C@H]1CC[C@H](NC(=O)c2ccccc2F)[C@H](CO)O1,-15.0,/,/,/,/,/
C[C@H]1CCCCO[C@H](CN(C)C(=O)Nc2ccc3c(c2)OCO3)[C@@H](C)CN([C@@H](C)CO)C(=O)c2cc(NC(=O)C3CCCCC3)ccc2O1,56.0,-3.6,/,/,/,/
N#C[C@@H]1[C@H](c2ccc(-c3cncnc3)cc2)[C@@H](CO)N1C(=O)Cc1ccccc1,88.1,-9.6,/,/,/,/
SMILES,T cruzi growth-1,C diff growth,T cruzi growth-2,T cruzi growth-3,NIH3T3 tox,3T3 cytotox 2
C[C@@H]1CCCCO[C@@H](CN(C)C(=O)NC2CCCCC2)[C@H](C)CN([C@@H](C)CO)C(=O)c2cc(NC(=O)CCC(F)(F)F)ccc2O1,25.9,5.6,/,/,/,/
CC(=O)N(C)C[C@@H]1Oc2cc(C#Cc3cccc(F)c3)ccc2S(=O)(=O)N([C@H](C)CO)C[C@H]1C,-30.8,10.9,/,/,/,/
CN1c2ccc(-c3cccc(F)c3)cc2[C@@H]2[C@@H](CCN2C(=O)C2CCOCC2)[C@H]1CO,59.4,-5.8,/,/,/,/
C[C@H]1CN([C@@H](C)CO)S(=O)(=O)c2ccc(C#Cc3ccncc3)cc2O[C@@H]1CN(C)S(=O)(=O)c1ccc(F)cc1,98.4,-2.4,/,/,/,/
Cc1ccccc1S(=O)(=O)N1CC[C@H]2[C@@H](CO)N(C)c3ccc(Br)cc3[C@H]21,68.6,-6.3,/,/,/,/
COc1ccc(S(=O)(=O)N(C)C[C@H]2OCCCC[C@@H](C)Oc3ccc(NS(=O)(=O)c4ccc(F)cc4)cc3C(=O)N([C@@H](C)CO)C[C@@H]2C)cc1,104.4*,4.2,102.7*,75.9,10.3,8.4
CC(C)C#Cc1ccc2c(c1)O[C@@H](CN(C)Cc1ccncc1)[C@H](C)CN([C@H](C)CO)S2(=O)=O,119.1*,19.5,105.8*,101.7*,63.3*,104.4*
O=C(C[C@@H]1CC[C@@H]2[C@H](COC[C@@H](O)CN2Cc2ccc(Cl)cc2)O1)NCc1cccc(F)c1,/,16.7,/,/,/,/
CCC(=O)N(C)C[C@H]1Oc2cc(-c3ccncc3)ccc2S(=O)(=O)N([C@H](C)CO)C[C@H]1C,66.8,-3.0,/,/,/,/
COc1cccc(S(=O)(=O)Nc2ccc3c(c2)[C@@H]2C[C@@H](CC(=O)N[C@@H](C)c4ccccc4)O[C@@H](CO)[C@@H]2O3)c1,/,-5.2,/,/,/,/
CN1c2ccc(-c3cccc(C#N)c3)cc2[C@@H]2[C@@H](CCN2C(=O)Nc2cc(F)ccc2F)[C@@H]1CO,?,6.1,99.6*,93.3,22.3,13.2
CCNC(=O)[C@H]1[C@H](CO)[C@H]2Cn3c(ccc(C4=CCCC4)c3=O)[C@@H]1N2Cc1cccnc1,0.6,-2.3,/,/,/,/
